# Assays:
# Conditions in all cases: concentration: 1 μM, replicates: in singlicate; n = 1
# MARK3 = tested on: MARK3
# MARK4 = tested on: MARK4
# MAST1 = tested on: MAST1
# MEK1 = tested on: T1, MEK1
# T1 construct: gene MAP2K1
# MEK2 = tested on: T2, MEK2
# T2 construct: gene MAP2K2
# MEK3 = tested on: T3, MEK3
# T3 construct: gene MAP2K3
# MEK4 = tested on: T4, MEK4
# T4 construct: gene MAP2K4
# MEK5 = tested on: T5, MEK5
# T5 construct: gene MAP2K5
# MEK6 = tested on: T6, MEK6
# T6 construct: gene MAP2K6
# MELK = tested on: MELK
# MERTK = tested on: MERTK
# MET = tested on: MET
# MINK = tested on: T7, MINK
# T7 construct: gene MINK1
# MKK7 = tested on: MKK7
# MKNK1 = tested on: MKNK1
# MKNK2 = tested on: MKNK2
# MLCK = tested on: T8, MLCK
# T8 construct: gene MYLK3
# MLK1 = tested on: T9, MLK1
# T9 construct: gene MAP3K9
# MLK2 = tested on: MLK2
# MLK3 = tested on: MLK3
# 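Note: KINOMEscan kinase panel screen.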
SMILES,%Inh (MARK3) [%],%Inh (MARK4) [%],%Inh (MAST1) [%],%Inh (MEK1) [%],%Inh (MEK2) [%],%Inh (MEK3) [%],%Inh (MEK4) [%],%Inh (MEK5) [%],%Inh (MEK6) [%],%Inh (MELK) [%],%Inh (MERTK) [%],%Inh (MET) [%],%Inh (MINK) [%],%Inh (MKK7) [%],%Inh (MKNK1) [%],%Inh (MKNK2) [%],%Inh (MLCK) [%],%Inh (MLK1) [%],%Inh (MLK2) [%],%Inh (MLK3) [%]
FC(F)(F)c1ccc(-c2cc(-c3c[nH]nc3-c3ccccn3)ccn2)cc1 [GW599550],0,2,0,5,0,0,18,8,0,0,0,14,75,0,7,0,7,10,0,21
CSc1nn2c(=O)cc(N3CCOCC3)nc2n1Cc1cccc(Cl)c1Cl [GSK2347225],2,3,0,0,5,0,33,48,0,18,40,0,21,0,20,2,13,0,4,11
Cn1cc(-c2ccc3c(c2)CCN3C(=O)Cc2cccc(C(F)(F)F)c2)c2c(N)ncnc21 [GSK2606414],0,7,0,0,0,0,22,6,0,8,43,0,0,0,0,1,12,0,27,8
Cl.Fc1ccccc1COc1ccc(Nc2ncnc3ccc(-c4nnc(C(F)(F)F)o4)cc23)cc1Cl [GW424170],0,0,0,0,0,0,28,10,0,0,10,0,0,0,0,0,0,0,0,3
FC(F)(F)c1ccc(-c2nn3ncccc3c2-c2ccnc(Nc3cccc(C(F)(F)F)c3)n2)cc1 [GW828205],13,0,12,4,28,0,0,4,0,0,1,21,12,0,0,0,0,4,0,0
Cl.O=S(=O)(c1cccc(F)c1)c1ccc(Nc2ncnc3cc(Br)sc23)cc1Cl [GSK306886],0,1,0,0,6,0,22,26,38,0,37,0,0,0,11,11,0,0,0,2
FC(F)(F)c1cc(Nc2nccc(-c3c(-c4ccc(Cl)cc4)nn4ncccc34)n2)ccc1Cl [GW829351],0,17,20,6,21,0,0,1,0,0,11,0,0,0,0,0,10,0,4,0
CC(C)N1CCC(n2cnc(-c3ccc(F)cc3)c2-c2ccnc(N)n2)CC1 [SB-223132],14,15,0,0,22,0,0,31,3,8,0,14,7,0,2,0,0,0,4,0
O=C(Nc1ccccc1)Nc1ccc(Oc2ccc3nccn3n2)cc1,9,7,0,17,32,0,0,0,0,10,16,1,38,0,14,0,0,15,0,0

# Source: PMC5540273 (PLoS ONE, 2017)
